Assay results from publication PMC7862700, “An all-to-all approach to the identification of sequence-specific readers for epigenetic DNA modifications on cytosine”.

What was measured:
Test in all cases: DAPPL (digital affinity profiling via proximity ligation, sequencing); 10 mM Tris-HCl pH 7.5, 50 mM NaCl, 1 mM DTT, 4% glycerol, room temperature, 30 min; GST-TFs on glutathione beads, 16-mer random dsDNA library, 0.1% formaldehyde crosslink after washing; high values mean tight binding
FEV = biological target: T1, FEV (Homo sapiens, UniProt Q99581 1-238); settings: protein: recombinant; tags: N-terminal GST; dsDNA, one strand shown
T1 sequence: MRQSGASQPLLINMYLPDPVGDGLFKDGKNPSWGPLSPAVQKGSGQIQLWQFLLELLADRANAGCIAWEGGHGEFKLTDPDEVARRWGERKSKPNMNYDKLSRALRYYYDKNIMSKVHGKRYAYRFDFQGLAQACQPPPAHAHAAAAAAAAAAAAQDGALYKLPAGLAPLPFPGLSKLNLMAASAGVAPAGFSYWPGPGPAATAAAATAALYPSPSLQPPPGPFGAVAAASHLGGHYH
In short: (§1)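 Pools of DNA-barcoded human transcription factors, expressed in yeast as GST fusions on glutathione beads and combined with a tag-only sample, were incubated with 200 nmole of a 16-mer random double-stranded DNA library. Incubation took 30 min at room temperature in Tris/NaCl/DTT/glycerol buffer and was followed by washing, 0.1% formaldehyde crosslinking, proximity ligation (BsaI/T4 ligase, 1 h, 37 °C), PCR amplification and sequencing on an Illumina NextSeq500. Binding signal is the ratio of a hexamer's read frequency for a factor to its frequency for the tag-only sample.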

ETV5 = ETV5 (Homo sapiens, UniProt P41161 1-510); settings: protein: recombinant; tags: N-terminal GST; dsDNA, one strand shown
Sequence of ETV5 (P41161 whole entry): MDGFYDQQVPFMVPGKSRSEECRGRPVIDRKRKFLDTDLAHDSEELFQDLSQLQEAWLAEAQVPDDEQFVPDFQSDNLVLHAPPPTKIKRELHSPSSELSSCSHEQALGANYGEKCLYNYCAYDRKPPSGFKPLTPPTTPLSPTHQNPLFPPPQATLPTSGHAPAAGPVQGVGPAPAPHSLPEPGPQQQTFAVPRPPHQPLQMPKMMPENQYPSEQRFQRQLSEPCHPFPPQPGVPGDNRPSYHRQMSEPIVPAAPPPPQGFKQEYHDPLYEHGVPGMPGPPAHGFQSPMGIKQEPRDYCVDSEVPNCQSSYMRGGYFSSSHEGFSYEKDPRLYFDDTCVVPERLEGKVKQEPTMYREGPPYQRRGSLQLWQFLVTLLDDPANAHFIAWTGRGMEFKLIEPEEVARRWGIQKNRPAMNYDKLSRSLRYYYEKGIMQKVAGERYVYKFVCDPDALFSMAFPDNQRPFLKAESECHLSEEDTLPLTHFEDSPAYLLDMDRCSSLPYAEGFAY
In short: as §1

HSF1 = HSF1 (Homo sapiens, UniProt Q00613 1-529); settings: protein: recombinant; tags: N-terminal GST; chain copies: 3; dsDNA, one strand shown
Sequence of HSF1 (Q00613 whole entry): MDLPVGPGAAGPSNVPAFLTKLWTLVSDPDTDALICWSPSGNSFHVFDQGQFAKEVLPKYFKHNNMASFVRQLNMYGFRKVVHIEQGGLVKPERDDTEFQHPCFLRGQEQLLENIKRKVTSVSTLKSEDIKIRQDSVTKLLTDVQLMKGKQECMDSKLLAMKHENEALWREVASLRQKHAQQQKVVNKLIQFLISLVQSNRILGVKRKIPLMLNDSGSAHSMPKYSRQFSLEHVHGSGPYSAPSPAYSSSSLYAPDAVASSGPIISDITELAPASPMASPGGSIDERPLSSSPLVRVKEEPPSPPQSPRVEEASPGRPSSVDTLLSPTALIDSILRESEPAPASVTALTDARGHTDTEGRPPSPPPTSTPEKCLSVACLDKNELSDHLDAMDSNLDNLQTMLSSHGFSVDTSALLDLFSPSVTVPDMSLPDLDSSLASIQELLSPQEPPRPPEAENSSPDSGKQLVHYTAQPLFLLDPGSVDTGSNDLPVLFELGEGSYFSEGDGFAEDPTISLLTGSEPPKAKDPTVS
In short: as §1

SPIC = biological target: T2, SPIC (Homo sapiens, UniProt Q8N5J4 1-248); settings: protein: recombinant; tags: N-terminal GST; dsDNA, one strand shown
T2 sequence: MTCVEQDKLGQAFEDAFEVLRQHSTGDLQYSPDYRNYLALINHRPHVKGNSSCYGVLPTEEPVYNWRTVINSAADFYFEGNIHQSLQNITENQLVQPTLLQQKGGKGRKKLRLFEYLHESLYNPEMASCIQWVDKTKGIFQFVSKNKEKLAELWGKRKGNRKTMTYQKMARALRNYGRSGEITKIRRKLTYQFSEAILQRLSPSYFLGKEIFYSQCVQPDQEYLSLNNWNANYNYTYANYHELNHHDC
In short: as §1

ELF4 = ELF4 (Homo sapiens, UniProt Q99607 1-663); settings: protein: recombinant; tags: N-terminal GST; dsDNA, one strand shown
Sequence of ELF4 (Q99607 whole entry): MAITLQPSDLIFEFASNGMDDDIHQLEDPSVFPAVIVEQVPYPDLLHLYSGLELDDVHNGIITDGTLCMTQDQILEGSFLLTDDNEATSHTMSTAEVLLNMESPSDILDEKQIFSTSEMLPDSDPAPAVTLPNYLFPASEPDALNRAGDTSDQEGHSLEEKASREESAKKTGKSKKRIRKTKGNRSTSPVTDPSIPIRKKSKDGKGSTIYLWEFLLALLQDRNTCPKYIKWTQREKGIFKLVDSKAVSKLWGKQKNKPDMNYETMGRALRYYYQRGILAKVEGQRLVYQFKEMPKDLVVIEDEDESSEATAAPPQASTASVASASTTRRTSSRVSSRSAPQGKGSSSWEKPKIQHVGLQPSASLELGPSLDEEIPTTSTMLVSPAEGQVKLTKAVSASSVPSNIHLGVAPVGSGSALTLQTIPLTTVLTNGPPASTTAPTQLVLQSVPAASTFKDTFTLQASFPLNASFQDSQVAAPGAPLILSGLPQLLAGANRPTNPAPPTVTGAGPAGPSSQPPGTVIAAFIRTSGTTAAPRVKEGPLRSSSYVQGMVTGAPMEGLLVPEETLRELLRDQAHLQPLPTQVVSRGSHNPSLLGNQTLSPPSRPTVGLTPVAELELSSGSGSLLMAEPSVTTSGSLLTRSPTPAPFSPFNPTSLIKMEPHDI
In short: as §1

ELK4 = biological target: T3, ELK4 (Homo sapiens, UniProt P28324-2 1-405); settings: protein: recombinant; tags: N-terminal GST; dsDNA, one strand shown
T3 sequence: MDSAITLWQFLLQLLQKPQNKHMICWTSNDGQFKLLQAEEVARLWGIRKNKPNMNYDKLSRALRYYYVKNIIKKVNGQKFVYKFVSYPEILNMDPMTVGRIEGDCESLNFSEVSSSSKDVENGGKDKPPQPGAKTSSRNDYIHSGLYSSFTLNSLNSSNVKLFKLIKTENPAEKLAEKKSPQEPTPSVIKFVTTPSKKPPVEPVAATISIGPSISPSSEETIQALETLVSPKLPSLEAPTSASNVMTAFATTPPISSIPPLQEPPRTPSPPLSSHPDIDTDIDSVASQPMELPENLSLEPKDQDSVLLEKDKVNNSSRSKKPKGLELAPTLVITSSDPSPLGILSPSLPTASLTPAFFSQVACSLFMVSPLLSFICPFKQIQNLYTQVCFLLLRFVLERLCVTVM
In short: as §1

ETV2 = biological target: T4, ETV2 (Homo sapiens, UniProt O00321 1-342); settings: protein: recombinant; tags: N-terminal GST; dsDNA, one strand shown
T4 sequence: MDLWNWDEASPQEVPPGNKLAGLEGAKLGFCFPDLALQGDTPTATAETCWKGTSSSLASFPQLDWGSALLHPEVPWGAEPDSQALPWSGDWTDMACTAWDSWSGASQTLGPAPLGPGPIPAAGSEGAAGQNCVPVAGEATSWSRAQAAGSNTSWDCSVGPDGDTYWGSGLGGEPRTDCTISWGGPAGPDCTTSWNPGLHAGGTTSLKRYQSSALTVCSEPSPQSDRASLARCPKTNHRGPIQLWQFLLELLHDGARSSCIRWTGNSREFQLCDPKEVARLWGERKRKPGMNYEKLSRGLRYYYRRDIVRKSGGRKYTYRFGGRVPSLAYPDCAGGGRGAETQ
In short: as §1

ELF3 = biological target: T5, ELF3 (Homo sapiens, UniProt P78545 1-371); settings: protein: recombinant; tags: N-terminal GST; dsDNA, one strand shown
T5 sequence: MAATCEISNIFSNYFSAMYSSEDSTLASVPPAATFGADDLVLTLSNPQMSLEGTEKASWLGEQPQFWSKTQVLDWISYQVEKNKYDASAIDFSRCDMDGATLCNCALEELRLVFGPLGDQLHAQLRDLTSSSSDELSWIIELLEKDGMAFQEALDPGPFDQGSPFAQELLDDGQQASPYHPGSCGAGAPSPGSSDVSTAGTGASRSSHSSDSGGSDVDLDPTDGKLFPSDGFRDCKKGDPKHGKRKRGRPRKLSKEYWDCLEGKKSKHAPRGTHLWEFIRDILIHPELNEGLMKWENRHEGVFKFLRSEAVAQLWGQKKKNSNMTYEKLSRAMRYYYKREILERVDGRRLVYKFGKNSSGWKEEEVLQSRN
In short: as §1

CRX = CRX (Homo sapiens, UniProt O43186 1-299); settings: protein: recombinant; tags: N-terminal GST; dsDNA, one strand shown
Sequence of CRX (O43186 whole entry): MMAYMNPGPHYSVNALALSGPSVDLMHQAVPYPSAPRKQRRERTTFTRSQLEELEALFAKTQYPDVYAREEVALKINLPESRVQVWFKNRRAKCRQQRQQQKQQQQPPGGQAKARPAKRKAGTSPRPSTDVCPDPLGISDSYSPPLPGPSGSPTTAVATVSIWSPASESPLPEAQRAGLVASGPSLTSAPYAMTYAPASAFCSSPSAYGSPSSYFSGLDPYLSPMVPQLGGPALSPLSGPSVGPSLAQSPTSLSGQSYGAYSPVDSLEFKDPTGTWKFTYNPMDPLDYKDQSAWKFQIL
In short: as §1

ETV1 = ETV1 (Homo sapiens, UniProt P50549 1-477); settings: protein: recombinant; tags: N-terminal GST; dsDNA, one strand shown
Sequence of ETV1 (P50549 whole entry): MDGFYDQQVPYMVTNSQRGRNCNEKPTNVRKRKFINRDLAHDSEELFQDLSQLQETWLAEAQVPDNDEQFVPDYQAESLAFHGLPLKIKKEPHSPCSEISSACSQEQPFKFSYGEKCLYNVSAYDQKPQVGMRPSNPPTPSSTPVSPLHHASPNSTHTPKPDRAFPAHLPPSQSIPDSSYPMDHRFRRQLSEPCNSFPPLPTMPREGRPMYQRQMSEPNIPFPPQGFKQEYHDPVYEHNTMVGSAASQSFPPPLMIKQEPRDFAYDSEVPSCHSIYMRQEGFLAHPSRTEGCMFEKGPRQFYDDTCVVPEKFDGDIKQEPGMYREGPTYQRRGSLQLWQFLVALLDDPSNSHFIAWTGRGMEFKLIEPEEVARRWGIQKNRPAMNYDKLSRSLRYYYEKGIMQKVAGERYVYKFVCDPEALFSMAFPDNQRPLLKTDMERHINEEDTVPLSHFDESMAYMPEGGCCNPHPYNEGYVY
In short: as §1

| Sequence | binding signal (FEV) | binding signal (ETV5) | binding signal (HSF1) | binding signal (SPIC) | binding signal (ELF4) | binding signal (ELK4) | binding signal (ETV2) | binding signal (ELF3) | binding signal (CRX) | binding signal (ETV1) |
| --- | --- | --- | --- | --- | --- | --- | --- | --- | --- | --- |
| TTGGTG | 1.22 fold enrichment (6-mer frequency, TF over GST control) | 1.32 fold enrichment (6-mer frequency, TF over GST control) | 1.18 fold enrichment (6-mer frequency, TF over GST control) | 1.32 fold enrichment (6-mer frequency, TF over GST control) | 1.3 fold enrichment (6-mer frequency, TF over GST control) | 1.44 fold enrichment (6-mer frequency, TF over GST control) | 1.52 fold enrichment (6-mer frequency, TF over GST control) | 1.3 fold enrichment (6-mer frequency, TF over GST control) | 1.28 fold enrichment (6-mer frequency, TF over GST control) | 1.41 fold enrichment (6-mer frequency, TF over GST control) |
| TTATCG | 1.21 fold enrichment (6-mer frequency, TF over GST control) | 1.25 fold enrichment (6-mer frequency, TF over GST control) | 1.99 fold enrichment (6-mer frequency, TF over GST control) | 1.33 fold enrichment (6-mer frequency, TF over GST control) | 1.27 fold enrichment (6-mer frequency, TF over GST control) | 1.37 fold enrichment (6-mer frequency, TF over GST control) | 1.18 fold enrichment (6-mer frequency, TF over GST control) | 1.22 fold enrichment (6-mer frequency, TF over GST control) | 2.79 fold enrichment (6-mer frequency, TF over GST control) | 1.2 fold enrichment (6-mer frequency, TF over GST control) |
| CTAATG | 1.16 fold enrichment (6-mer frequency, TF over GST control) | 1.25 fold enrichment (6-mer frequency, TF over GST control) | 1.31 fold enrichment (6-mer frequency, TF over GST control) | 1.35 fold enrichment (6-mer frequency, TF over GST control) | 1.36 fold enrichment (6-mer frequency, TF over GST control) | 1.34 fold enrichment (6-mer frequency, TF over GST control) | 1.12 fold enrichment (6-mer frequency, TF over GST control) | 1.27 fold enrichment (6-mer frequency, TF over GST control) | 1.6 fold enrichment (6-mer frequency, TF over GST control) | 1.29 fold enrichment (6-mer frequency, TF over GST control) |
| TAATAG | 1.18 fold enrichment (6-mer frequency, TF over GST control) | 1.21 fold enrichment (6-mer frequency, TF over GST control) | 1.54 fold enrichment (6-mer frequency, TF over GST control) | 1.39 fold enrichment (6-mer frequency, TF over GST control) | 1.15 fold enrichment (6-mer frequency, TF over GST control) | 1.19 fold enrichment (6-mer frequency, TF over GST control) | 1.02 fold enrichment (6-mer frequency, TF over GST control) | 1.06 fold enrichment (6-mer frequency, TF over GST control) | 1.94 fold enrichment (6-mer frequency, TF over GST control) | 1.22 fold enrichment (6-mer frequency, TF over GST control) |
| CTACCG | 1.7 fold enrichment (6-mer frequency, TF over GST control) | 1.64 fold enrichment (6-mer frequency, TF over GST control) | 1.16 fold enrichment (6-mer frequency, TF over GST control) | 1.62 fold enrichment (6-mer frequency, TF over GST control) | 1.59 fold enrichment (6-mer frequency, TF over GST control) | 1.38 fold enrichment (6-mer frequency, TF over GST control) | 1.47 fold enrichment (6-mer frequency, TF over GST control) | 1.67 fold enrichment (6-mer frequency, TF over GST control) | 1.02 fold enrichment (6-mer frequency, TF over GST control) | 1.62 fold enrichment (6-mer frequency, TF over GST control) |
| TGCGCT | 1.25 fold enrichment (6-mer frequency, TF over GST control) | 1.28 fold enrichment (6-mer frequency, TF over GST control) | 1.07 fold enrichment (6-mer frequency, TF over GST control) | 1.24 fold enrichment (6-mer frequency, TF over GST control) | 1.19 fold enrichment (6-mer frequency, TF over GST control) | 1.46 fold enrichment (6-mer frequency, TF over GST control) | 1.35 fold enrichment (6-mer frequency, TF over GST control) | 1.04 fold enrichment (6-mer frequency, TF over GST control) | 1.2 fold enrichment (6-mer frequency, TF over GST control) | 1.17 fold enrichment (6-mer frequency, TF over GST control) |
| AACTCC | 1.32 fold enrichment (6-mer frequency, TF over GST control) | 1.32 fold enrichment (6-mer frequency, TF over GST control) | 1.23 fold enrichment (6-mer frequency, TF over GST control) | 1.32 fold enrichment (6-mer frequency, TF over GST control) | 1.3 fold enrichment (6-mer frequency, TF over GST control) | 1.13 fold enrichment (6-mer frequency, TF over GST control) | 1.23 fold enrichment (6-mer frequency, TF over GST control) | 1.13 fold enrichment (6-mer frequency, TF over GST control) | 1.19 fold enrichment (6-mer frequency, TF over GST control) | 1.26 fold enrichment (6-mer frequency, TF over GST control) |
